Source: PubChem BioAssay (National Center for Advancing Translational Sciences (NCATS))
In the library only some 0.62% were active in any assay of this set; here they are far more common.
MBNL1 CUG block – inhibitors of human MBNL1 binding to CUG repeat RNA; TR-FRET MBNL1-His/biotin-(CUG)12 binding, 665/545 ratio; Potency, µM (series often up to 57.5 µM), without a hit: at the highest dose activity change, negative = inhibition, hits mostly inhibitors; hit rate 0.036% among 280,000; active = well fitted inhibition curve with a large enough effect in the signal ratio, with a control signal flat, not every such curve was filed as active; inconclusive = small, poorly fitted or top-dose-only effect, or effect the other way, or a change in a side signal; inactive = no such curve, though single readings can be large or run the other way; the % refers to the signal ratio; also: % is scaled to controls: 0 for no effect and ±100 for the full control effect
Target sequence (Q9NR56 whole entry, looked up): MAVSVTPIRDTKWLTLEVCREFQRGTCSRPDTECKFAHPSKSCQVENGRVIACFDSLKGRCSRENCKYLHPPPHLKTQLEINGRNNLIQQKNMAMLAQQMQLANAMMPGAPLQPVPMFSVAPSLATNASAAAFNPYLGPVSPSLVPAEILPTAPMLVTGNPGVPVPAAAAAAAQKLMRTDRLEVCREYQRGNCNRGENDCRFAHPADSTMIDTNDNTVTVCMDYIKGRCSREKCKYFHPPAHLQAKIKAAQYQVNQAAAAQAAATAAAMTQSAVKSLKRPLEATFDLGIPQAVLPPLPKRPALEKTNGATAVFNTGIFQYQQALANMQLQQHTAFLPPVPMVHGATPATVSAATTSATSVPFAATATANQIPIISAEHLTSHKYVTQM
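MBNL1-His + Biotin-(CUG)12, cpd titration 92 nM–58 uM; Tb anti-His Ab 0.055 ng/ul, SA-XL665 5 nM (final); 60 min RT; ratiometric 665/545 nm, Ex 340 nm; normalized to buffer and full-complex controls.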
BCR signal inh – inhibitors of chronic active B-cell receptor signaling. AID 493014. hit rate 0.05% among 340,000. Potency, µM (highest dose often 46.1 µM), for inactives: at the top dose activity change, negative = inhibition, usual class: inhibitors. ABC-DLBCL IkBa-CBG/CBR reporter, luminescence ratio, 4 h; active = well fitted inhibition curve with a large enough effect in the signal ratio, with a control signal flat, not every such curve was filed as active; inconclusive = small, poorly fitted or top-dose-only effect, or effect the other way, or a change in a side signal; the % refers to the signal ratio;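 also: plate controls were basal doxycycline-induced cells for no effect and cells given 10 µM MG132 for full effect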
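TMD8 human ABC-DLBCL cells with doxycycline-inducible IκBα–green luciferase fusion and unfused red luciferase, in 0.5% FBS medium; compounds up to 46 uM, 4 h at 37C. Green/red luminescence ratio, filter-overlap corrected, fitted to concentration-response curves.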
gsp agonist – activates gsp, the McCune-Albright syndrome mutation | gsp mutant cells, cAMP HTRF, 30 min | Potency, µM (top dose mostly 76.9 µM), for the others: at the highest dose activation (cAMP increase), most hits filed as activators | hit rate 0.13% among 340,000; active = well fitted activation curve with a large enough effect; inconclusive = small, poorly fitted or top-dose-only effect, or another doubt; inactive = no such curve, though single readings can be large or run the other way; cell line not stated here;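 also: phosphodiesterase inhibitor Ro 20-1724 added with compounds to block cAMP breakdown; nearly all actives have a fitted effect of over 60% in size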
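Cells stably selected in G418 were plated at 2000/well, grown 16-24 hr, then given compounds in DMSO with the PDE inhibitor […] (300 uM solution added) for 30 min at 37C; cAMP was read by HTRF.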
S-ASM inh – inhibitors of human secretory acid sphingomyelinase. hit rate 0.006% among 340,000. placental ASM, HMU-PC fluorogenic substrate, 60 min. P17405. Potency, µM (series often up to 57.5 µM), for inactives: at the top dose activity change, negative = inhibition, actives largely listed as inhibitors; active = well fitted inhibition curve with a large enough effect; inconclusive = small, poorly fitted or top-dose-only effect; inactive = no such curve, though single readings can be large or run the other way
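Human placenta-derived ASM enzyme was preincubated with compound for 10 minutes at room temperature, then given fluorogenic substrate HMU-PC0 (9 uM final) for 60 minutes at 37 °C; a pH 10 stop preceded fluorescence reading at Ex 386/Em 447 nm.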
gsp antagonist – gsp mutant antagonism | gsp-mutant cells, cAMP HTRF, 30 min | AID 624288 | hit rate 0.4% among 340,000 | Potency, µM (doses to about 76.9 µM), for the others: top-dose activity change, negative = inhibition, usual class: inhibitors; calls by dose curve; cell line not stated here;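 also: intracellular cAMP measured with PDE inhibitor Ro 20-1724 present during compound exposure; % is scaled to controls: 0 for no effect and ±100 for the full control effect; nearly all actives have a fitted effect of over 65% in size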
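Measurement of cellular cAMP by homogeneous time-resolved fluorescence following a 30 min compound exposure at 37C. The PDE inhibitor […] was present throughout; the assay buffer was DPBS with 0.05% BSA and 0.005% Tween 20.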
An asterisk follows results filed as active; ? = inconclusive; / = no result shown; [ ] = remark or other dose. Potency is read from the fitted curve at half-maximal effect.

SMILES | MBNL1 CUG block | BCR signal inh | gsp agonist | S-ASM inh | gsp antagonist
CN1/C(=C\C(=O)COC(=O)c2ccco2)C(C)(C)c2ccccc21 | / | 1% | -12% | 70% | 0%
CCN(CC)S(=O)(=O)c1ccc(O)c(NC(=O)c2cc(-c3cc(OC)c(OC)c(OC)c3)nc3ccccc23)c1 | 2% | 10% | ? | -2% | 35µM*
Cc1cccc(-n2c3nc(=O)[nH]c(=O)c-3cc3cc([N+](=O)[O-])ccc32)c1 | ? | 12µM* | ? | 21% | 13%
C=CCNC(=S)N/N=C/c1cn(C)c2ccccc12 | -6% | 18µM* | 6%[15.4 µM] | -11% | 14%
O=C(c1ccc(CS(=O)Cc2ccccc2Cl)o1)N1CCN(c2cccc(Cl)c2)CC1 (stereo not given) | -8% | ? | -1% | -1% | 32µM*
O=C1CN(c2nc(-c3cccnc3)nc3sc4c(c23)CCCC4)CCN1 | 16% | ? | 25µM* | 42% | -12%
CCC(CO)NC(=O)C(=O)Nc1c2c(nn1-c1ccc(F)cc1)CSC2 (stereo not given) | / | 15% | / | / | /
Cc1ccc(S(=O)(=O)NC(CC(C)C)C(=O)N2CCN(C/C=C/c3ccccc3)CC2)cc1 (stereo not given) | / | ? | ? | 5% | -24%
CC(=O)c1ccc(N(C)C)cc1 | -8% | 2% | -76% | 0% | -11%
COc1ccc(NC(=O)Nc2c[nH]c(=O)[nH]c2=O)cc1 | -8% | ? | -11%[15.4 µM] | 5% | 0%
COc1cc(OC)c(NC(=O)CC2SC(N)=NC2=O)cc1Cl (stereo not given) | / | / | -17% | / | /
COc1ccc(C(=O)Nc2ccc(Cl)c(S(=O)(=O)Nc3ccccc3OC)c2)cc1 | -1% | 6% | -21% | -11% | -26%
CCOC(=O)c1cc(-c2ccccc2)n(CCC(=O)Nc2ccc(OC)c(Cl)c2)c1C | / | -13% | / | / | /
Cc1nn(-c2ccccc2)c(Cl)c1C(=O)N1CCN(c2ncnc3c2cnn3-c2ccccc2)CC1 | 9% | -4% | 22% | -10% | 13µM*
O=C1NC(=S)S/C1=C/c1ccc(Oc2cnccn2)cc1 | 7% | 12% | 1%[15.4 µM] | -3% | 11µM*
Cc1ccc2[nH]c3c(N4CCN(Cc5ccccc5)CC4)ncnc3c2c1 | 3% | ? | -14% | 3% | 16µM*
Cc1cc(NS(=O)(=O)c2ccc(Nc3nc(-c4ccc(C)c(C)c4)cs3)cc2)no1 | / | ? | -7% | -11% | 22µM*
O=c1[nH]ncc2c3ccccc3n(Cc3ccc(F)cc3)c12 | -9% | -1% | -25% | -1% | 12%
COc1cc(/C=N/n2cnnc2)ccc1OCCOc1ccccc1 | 9% | ? | -47% | -2% | -1%
Cc1ccc(C)c(N2CCN(C(=O)C3CCN(S(=O)(=O)c4cccc5nsnc45)CC3)CC2)c1 | ? | 25% | 22% | -8% | 22µM*
COc1ccc2c(c1)C(C)=CC(C)(C)N2S(=O)(=O)c1ccc(NC(C)=O)cc1 | 8% | 4.5µM* | -7% | 1% | 16%
O=Cc1cc(OCc2ccccc2)ccc1[B-](F)(F)F | / | / | / | -6% | -4%
CCCCCCC(=O)O | / | 4% | / | 2% | -1%
Cc1cc(=O)[nH]c(SCC(=O)O)c1C#N | 0% | 5% | 0% | 4% | 6%
CCN(CC)C(=O)C1=C(C)N(Cc2ccccc2)C(=O)C(CC(=O)NC2CCCCC2)C1 (stereo not given) | / | / | -49% | / | /
SMILES | MBNL1 CUG block | BCR signal inh | gsp agonist | S-ASM inh | gsp antagonist
COc1cc(CCC(=O)Nc2ccc(Br)c(C(F)(F)F)c2)cc(OC)c1OC | ? | 0% | 0%[15.4 µM] | -11% | 28µM*
O=C(Nc1cccc(F)c1)Nc1cccc(Cl)c1 | -5% | 2% | -19% | -2% | -18%
COc1cccc(N2CCN(c3ncnc4c3[nH]c3ccc(F)cc34)CC2C)c1 (stereo not given) | 0% | ? | -17% | -26% | 3.5µM*
Cn1c(=O)c2sccc2n2c(CCCC(=O)NCc3ccccc3)nnc12 | / | -13% | / | / | /
O=C(Cc1ccc(-n2c(=O)c3ccccc3n(Cc3ccccc3Cl)c2=O)cc1)NCC1CCCO1 (stereo not given) | / | 2.8µM* | -2% | 1% | -9%
CN1C(=O)/C(=C/c2ccccc2Cl)Sc2ccc(C(=O)N3CCCC3)cc21 | 19% | ? | 1% | -6% | 32µM*
O=C(Nc1ccc([N+](=O)[O-])cc1Cl)c1cc(Cl)ccc1O | / | ? | / | -3% | 2µM*
